# Assay results as given in PubChem BioAssay AID504332 (National Center for Advancing Translational Sciences (NCATS), 2011).
# In all, about 350,000 compounds went through this assay and about 31,000 (8.9%) were called active. Not shown: some 15% with an inconclusive outcome. The sample holds actives, similar compounds and a random draw of the others, so the mix is not that of the screen. A number with no mark means an inactive call. The call rests on the fitted dose curve; in most records, active means well fitted inhibition curve with a large enough effect; inconclusive means small, poorly fitted or top-dose-only effect; inactive means no such curve, though single readings can be large or run the other way.
# Biological target: Histone-lysine N-methyltransferase EHMT2 (Homo sapiens) (UniProt Q96KQ7)
# Sequence (Q96KQ7 913-1193 limits assumed): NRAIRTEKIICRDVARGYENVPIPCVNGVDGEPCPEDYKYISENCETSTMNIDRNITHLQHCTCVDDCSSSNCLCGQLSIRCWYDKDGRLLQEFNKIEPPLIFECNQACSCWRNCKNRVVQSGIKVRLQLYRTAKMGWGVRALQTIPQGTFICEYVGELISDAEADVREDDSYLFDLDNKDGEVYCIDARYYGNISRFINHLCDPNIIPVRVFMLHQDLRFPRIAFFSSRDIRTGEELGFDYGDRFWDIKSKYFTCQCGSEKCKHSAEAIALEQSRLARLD
# Test: qHTS Assay for Inhibitors of Histone Lysine Methyltransferase G9a; further: nearly all actives have a fitted effect of over 75% in size
# Conditions: G9a H3K9 monomethylation, AlphaScreen, 2 h; series mostly up to 59 µM; activity, negative = inhibition: at the top concentration
# Source text: Methylated lysines, on the N-terminal tails of histone proteins serve as epigenetic markers to recruit factors that can then modify local chromatin structure to lead to functional consequences. G9a and other members of the SUV39 family of the SET domain-containing superfamily of histone lysine methyltransferases (HMT) have been identified to specifically methylate Lys9 of histone H3 (H3K9). G9a catalyzes the mono- and di-methylation of H3K9 in mammalian euchromatic regions, where the resulting H3K9me2 is indicative of transcriptional repression. […] The inhibition of G9a will result in transcriptional activation and work synergistically with DNA methyltransferase and histone deacetylase inhibitors, to kill cancer cells. This qHTS assay for identification of G9a inhibitors is a chemiluminescence based AlphaScreen (PerkinElmer). Methylation of biotinylated-histone peptide is measured through specific antibody-based detection, in conjunction with streptavidin-coated donor and anti-IgG antibody-coated acceptor beads. The method is particularly well suited for detection of inhibitors acting by the desired histone peptide competitive mechanism and is applicable to testing other HMTs. Although AlphaScreen has significant advantages with its utility in a variety of epigenetic target assays, the primary screening data provided in this deposition should be used with caution due to the prevalence of screening artifacts. An AlphaScreen counterscreen is highly recommended to be run against any putative actives to eliminate non specific artifacts. Alternatively, one can use other AlphaScreen assays in PubChem to filter out promiscuous hits. Quinn et al. A chemiluminescence-based method for identification of histone lysine methyltransferase inhibitors. Mol Biosyst 6(5): 782-8. 2010. PMID: 20567762 [2] Baell,Holloway. New substructure filters for removal of pan assay interference compounds (PAINS) from screening libraries and for their exclusion in bioassays. J Med Chem. 53(7):2719-40. 2010. PMID: 20131845 NIH Molecular Libraries Probe Production Network [MLPCN] NIH Chemical Genomics Center [NCGC] Structural Genomics Consortium (SGC) NIH Grant: 5U54 MH084681-02
# To each well of a 1,536w plate, 2ul of HMT enzyme (final 20nM) were added, using a nanoliter dispenser. The G9a- and GLP-inhibitor BIX-01294 (CID: 25150857) are used as an intraplate control, with a 16-point titration in duplicate. A Kalypsys pin-tool transferred 23nl of library compound solution in DMSO to each well. Following a 15 min incubation of enzyme with compounds at room temperature, 1ul mixture of b-H3K9 peptide substrate (final 500nM) and SAM cofactor (final 20uM) were added. Reactions were allowed to proceed at room temperature for 2 hours. Methylated b-H3K9 peptide product was detected with 0.5 ug/mL rabbit polyclonal anti-monomethyl histone H3K9 antibody (Abcam Inc., Cambridge, MA) and 20 ug/mL each streptavidin-coated donor and anti-rabbit IgG acceptor AlphaScreen beads. Antibody and beads were added in a 1ul dispense, for a final volume of 4ul, and plates were incubated, protected from the light, for 10 min at room temperature. Microplates were then read on an EnVision multilabel plate reader using the 1,536 plate HTS AlphaScreen aperture (excitation time 80 ms, measurement time 240 ms).
# On the % scale 0 is the no-effect control and ±100 the full control effect; potency means the concentration at half of the fitted maximal effect.
Compound,"activity, negative = inhibition",Potency
COc1cc(/C=C2\C(=N)N3N=C(CC(=O)N4CCOCC4)SC3=NC2=O)cc(OC)c1OC,78.5% [at 102 µM],
CCN(CC)c1ccc(S(=O)(=O)N2CCCCC2)cc1NC(=O)C1=COCCO1,-30.4% [at 102 µM],
Cc1ccc(C)c(OCCC(=O)OCC(=O)c2ccc3c(c2)NC(=O)CO3)c1,6.89% [at 12.7 µM],
O=C(/C=C/c1ccc([N+](=O)[O-])o1)NNC(=O)c1ccc(F)cc1,4.33% [at 102 µM],
CC(=O)c1ccc(NC(=O)Nc2ccc([N+](=O)[O-])cc2C)cc1,,inactive
CCc1ccc(C2C(C(=O)Nc3ccccc3)=C(C)Nc3c(C(=O)Nc4ccc(C)cc4)cnn32)cc1 (centres undefined),-3.94%,
Cc1ccn2c(=O)c(NC(=O)c3cccc4ccccc34)c(C)nc2c1,2.02% [at 102 µM],
COc1ccc(S(=O)(=O)c2c(Nc3ccc(C)cc3)sc(C(=O)c3ccc(C)cc3)c2N)cc1,9.77%,
CCc1c(C)sc(NC(=O)C2c3ccccc3Oc3ccccc32)c1C(=O)OC(C)C,-6.06%,
O=C(NCC(c1ccco1)N1CCc2ccccc2C1)c1ccccc1Cl (centres undefined),-29.7% [at 102 µM],
COc1ccccc1C1=Nc2cccc3cccc(c23)N1,39.6% [at 0.501 µM],
C/C(=N/NC(=O)c1ccc(Br)o1)c1ccc(C)o1,3.1%,
COc1ccc2ncc3c(-c4ccc(C)c(C)c4)nn(CC(=O)NC4CCCC4)c3c2c1,6.47%,
COc1ccc(CNc2nc(-c3ccc(Cl)cc3)nn2C(=O)c2ccccc2)cc1,9.43%,
COC(=O)c1ccc(NC(=O)c2cc(S(=O)(=O)N3CCC(C)CC3)cn2C)cc1,4.49%,
COc1ccc2c(CC(=O)Nc3nnc(C4CC4)s3)coc2c1,-40.9%,
CC(NC(=O)c1ccc(N2CCNCC2)c([N+](=O)[O-])c1)C12CC3CC(CC(C3)C1)C2 (centres undefined),-0.814%,
COc1ccc(S(=O)(=O)N2CCN(CC(=O)N3c4ccccc4CC3C)CC2)cc1OC (centres undefined),,56.2 µM (active)
CC(C)c1cc(C(=O)O)on1,7.05%,
O=C(O)CCc1nc2cc(Cl)ccc2n(Cc2ccccc2)c1=O,,50.1 µM (active)
Oc1c(C(c2ccco2)N2CCC3(CC2)OCCO3)sc2ncnn12 (centres undefined),,35.5 µM (active)
COc1ccc(-n2nc(C(=O)NCCc3ccc(Cl)cc3)c3c4ccccc4n(C)c3c2=O)cc1Cl,3.47%,
Cc1ccc(S(=O)(=O)Nc2nc3ccccc3s2)cc1[N+](=O)[O-],-3.63% [at 102 µM],
COc1ccc(-c2csc(-c3c(N)c(C(=O)c4ccc(OC)c(OC)c4)n4ccccc34)n2)cc1,1.87%,
O=C(Nc1cn(-c2ccccc2)nc1-c1ccccc1)c1ccccc1,-4.14%,

Compound,"activity, negative = inhibition",Potency
COc1ccccc1N1N=C(c2cccs2)CC1c1ccccc1 (centres undefined),16.2% [at 102 µM],
CCCCNC(=S)N/N=C1\CCCCc2ccccc21,21.8%,
O=C(CC1SC(=Nc2ccccc2)N(Cc2ccccn2)C1=O)Nc1cccc(Cl)c1 (centres undefined),,8.91 µM (active)
Cc1cc(C)cc(NC(=O)C(c2ccccc2)N2CCN(CC(=O)N3CCCC3)CC2)c1 (centres undefined),,50.1 µM (active)
OC(CNCCc1ccc(Cl)cc1Cl)COc1ccccc1 (centres undefined),,25.1 µM (active)
Cc1cccc(-c2nc(SCc3ccc(Br)cc3)n3[nH]c(=O)cc3n2)c1,46.9%,
COc1ccc(OCCCC(=O)OC(C)C(=O)Nc2ccccc2[N+](=O)[O-])cc1 (centres undefined),-1.74% [at 2.33 µM],
Cc1ccc(NC(=O)CN2c3ccccc3S(=O)(=O)c3ccccc32)cc1F,-5.79%,
Cc1csc(SCC(=O)N(c2ccccc2)C(C)C)n1,-6.13% [at 102 µM],
CCn1c2ccccc2c2nnc(N3CCN(c4cc(C)ccc4C)CC3)nc21,-21.8%,
Cn1nc(-c2ccccc2)c(-c2ccccc2)c(C(=O)Nc2ccc(S(N)(=O)=O)cc2)c1=O,-38.6%,
CCC(=O)/C=C1\Sc2ccccc2N1CC,,50.1 µM (active)
O=C(NNC(=O)C1CCC1)c1ccccc1,24.7% [at 12.7 µM],
COc1ccccc1N1CCN(CC(=O)NCCc2ccc(S(N)(=O)=O)cc2)CC1,1.17% [at 102 µM],
Cc1ccc2nc(-c3ccc(O)cc3)c(Nc3ccc4c(c3)OCO4)n2c1,,3.55 µM (active)
COc1ccccc1CC(=O)Nc1ccc([N+](=O)[O-])cc1OC,-8.27%,
O=C1c2ccccc2-c2ncnc3c(N4CCOCC4)cc(N4CCOCC4)c1c23,,50.1 µM (active)
CCC(=O)N1CCc2cc(Br)cc(S(=O)(=O)Nc3ccc(C)cc3C)c21,-3.03%,
Cc1ccc(C2Nc3cccc4cccc(c34)N2)cc1,,10 µM (active)
S=C(Nc1cccc(Br)c1)N1CCn2cccc2C1c1cccnc1 (centres undefined),,50.1 µM (active)
S=C(NCCc1ccccc1)NCC1CCCO1 (centres undefined),-8.01%,
CCN(CC(=O)Nc1cccc(S(N)(=O)=O)c1)Cc1nc2ccccc2c(=O)[nH]1,-46.9% [at 102 µM],
CC(C)(C)c1ccc(OC2=CS(=O)(=O)c3ccccc32)cc1,-27.5% [at 102 µM],
COc1ccccc1N1CCN(CC(=O)Nc2ccnn2C2CCCC2)CC1,10.3% [at 2.33 µM],
